According to PubChem BioAssay AID624170 (National Center for Advancing Translational Sciences (NCATS), 2012):
About 850 (0.21%) of roughly 410,000 compounds were called active. A call without a number means that no potency is given here. Inconclusive results (about 2%) are left out. The call rests on the fitted dose curve; in most records, active means well fitted inhibition curve with a large enough effect; inconclusive means small, poorly fitted or top-dose-only effect, or another doubt; inactive means no such curve, though single readings can be large or run the other way. This excerpt belongs to a sample that is enriched for actives.
Potency means the concentration at half of the fitted maximal effect.

What follows are compounds tested against Glutaminase kidney isoform, mitochondrial (Homo sapiens) (UniProt O94925) (assay: qHTS for Inhibitors of Glutaminase (GLS)). Conditions: GLS enzymatic activity, qHTS titration; series mostly up to 99.4 µM.
Chain of Glutaminase kidney isoform, mitochondrial (Homo sapiens) (O94925 whole entry, looked up, canonical isoform): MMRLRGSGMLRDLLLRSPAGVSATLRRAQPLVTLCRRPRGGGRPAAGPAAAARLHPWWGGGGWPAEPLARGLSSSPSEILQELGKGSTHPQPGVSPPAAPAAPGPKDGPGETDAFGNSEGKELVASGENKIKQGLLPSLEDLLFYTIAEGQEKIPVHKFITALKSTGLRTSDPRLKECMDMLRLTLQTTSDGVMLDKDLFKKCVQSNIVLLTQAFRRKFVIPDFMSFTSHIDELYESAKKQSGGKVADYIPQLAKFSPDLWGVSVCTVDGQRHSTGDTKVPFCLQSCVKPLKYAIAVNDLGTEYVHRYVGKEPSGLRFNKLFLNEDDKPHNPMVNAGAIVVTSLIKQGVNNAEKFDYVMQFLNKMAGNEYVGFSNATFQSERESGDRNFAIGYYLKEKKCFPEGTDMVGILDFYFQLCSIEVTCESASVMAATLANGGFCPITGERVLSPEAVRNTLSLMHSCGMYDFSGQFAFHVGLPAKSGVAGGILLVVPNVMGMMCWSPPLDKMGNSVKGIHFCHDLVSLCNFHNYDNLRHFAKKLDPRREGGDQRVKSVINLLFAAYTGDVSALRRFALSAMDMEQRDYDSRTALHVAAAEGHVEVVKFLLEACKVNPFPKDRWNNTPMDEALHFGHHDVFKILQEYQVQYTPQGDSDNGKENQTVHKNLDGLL
Text: Glutaminase (GLS) catalyzes the hydrolysis of glutamine into glutamate and ammonia. It plays a critical role in glutaminolysis, which is an important energy source for proliferating cells. It was shown that c-Myc, an oncogenic transcription factor known to regulate microRNAs and to stimulate cell proliferation, increases glutamine metabolism by stimulating the expression of GLS via direct suppression of miR23a and miR23b.
GLS is also thought to play a pathogenic role on HAD using a human HIV-1 infected macrophage system. […] GLS inhibition limits glutamate release and provides neuroprotection against HIV-1 infected macrophages.
The overall goal of this project is to identify small molecule inhibitors of GLS through quantitative high throughput screening (qHTS) of the MLSMR. A validated potent and selective inhibitor can be used as a tool molecule to further study the pharmacology of its target as well as explore its potential therapeutic application in cancer and inflammatory neurological disorders, such as HIV1-associated dementia (HAD) and multiple sclerosis.
NIH Chemical Genomics Center [NCGC]
NIH Molecular Libraries Probe Centers Network [MLPCN]
Assay Submitter (PI): Barbara S. Slusher, Johns Hopkins University
Three 3 uL of hKGA is dispensed into black well 1536-well plates in 45 mM KH2PO4 (pH 8.2), 0.02% Tween-20. Then 23 nL of compounds are added through pin tool transfer. To this, 1 uL of 1mM L-Glutamine and 1 uL of a solution of L-Glutamateoxidase, HRP, Amplex red are added. Plate is centrifuged for 25 sec before an initial fluorescence read is obtained on the ViewLux, after 30 min of RT incubation, the final read is taken on the ViewLux.
In the case of `CCC(C)n1c(O)c(/C=N/Nc2nc3c(c(=O)n(C)c(=O)n3C)n2C)c(=O)[nH]c1=S` (stereo not given), the Potency is reported as 10 µM (active). `Cc1ncc(CC(=O)n2cc(C(=O)c3cc(Cl)ccc3O)cn2)s1` was tested, and the Potency was “inactive”. In the case of `CC(C)=CCN1CC[C@@]2(C)c3cc(O)ccc3C[C@H]1[C@@H]2C`, the Potency is reported as “inactive”. `CC(=O)Oc1ccc2c3c1OC1C(OC(C)=O)C=CC4[C@@H](C2)N(C)CC[C@]314` (stereo not given in full) was tested, and the Potency was “inactive”. In the case of `O=C1NC(=O)N(Cc2ccco2)C(=O)/C1=C\c1ccc(-c2ccc(F)cc2)o1`, the Potency is reported as 8.91 µM (active). With `COc1cc(C[C@H](C)N)c(OC)cc1Br` the Potency was “inactive”. In the case of `CC(C)(C)c1ccc(S(=O)(=O)Nc2ccc(O)c(Sc3nc4ccccc4s3)c2)cc1`, the Potency is reported as “inactive”. In the case of `O=P1(N(CCCl)CCCl)NC(OO)CCO1` (stereo not given), the Potency is reported as “inactive”. In the case of `C[C@]12CCC3[C@@H](CCC4=CC(=O)CC[C@@]43C)C1CCC2OC(=O)CCc1ccccc1` (stereo not given in full), the Potency is reported as “inactive”. `CC(C)CC1C(=O)N2CCCC2C2(O)OC(NC(=O)C3CC4c5cccc6[nH]cc(c56)CC4N(C)C3)(C(C)C)C(=O)N12` (stereo not given) was tested, and the Potency was “inactive”.
